Results on 47 compounds are retold here after the supplement of paper PMC11537057.

The structures appear in SMILES notation. Where a name gives a salt, the structure may show the parent alone. ± gives the standard deviation of the averaged measurements. Over roughly 1,700 compounds, “cell number in HSV-1-infected wells relative to infected DMSO wells (H2B-RFP signal)” has its median near 100; the highest 2% begin near 140. The list comes from a sample in which the highest values are over-represented; it also holds similar structures and randomly drawn compounds.

The assay deals with A549 infected with HSV-1. Nature of the assay: cell number in HSV-1-infected wells relative to infected DMSO wells (H2B-RFP signal); higher = more surviving cells (uninfected or antiviral-protected wells give about 200%; low = toxicity). As to conditions: 10 µM; 48 h; MOI: 0.1. As for the experimental part: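 Selleck FDA-approved library (L1300) screened in duplicate at 10 µM on A549 H2B-mRuby cells in 384-well plates, infected with HSV-1 strain 17 YFP-ICP4 at MOI 0.1 one hour before drug addition. Imaged after 2 days at 37°C. Cell growth (H2B-RFP) and infection (ICP4-YFP) are expressed as % of DMSO-treated wells. Hits: growth >90% and infection <20% of DMSO.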
On to `Cc1nccn1CC1CCc2c(c3ccccc3n2C)C1=O` (configuration not stated) [Ondansetron HCl], for which the “cell number in HSV-1-infected wells” value was 74.7 ± 25%.

In the case of `Cc1nccn1CC1CCc2c(c3ccccc3n2C)C1=O` (configuration not stated) [Ondansetron Hydrochloride Dihydrate], the “cell number in HSV-1-infected wells” value came to 76 ± 13%.

On to `CN(C)CCC=C1c2ccccc2COc2ccccc21` [Doxepin HCl], for which the “cell number in HSV-1-infected wells” value was 104 ± 11%.

For the compound `Cc1[nH]cnc1CN1CCc2c(c3ccccc3n2C)C1=O` [Alosetron Hydrochloride], the “cell number in HSV-1-infected wells” value was 112 ± 6.3%.

As to `COC(=O)C1=C(C)NC(C)=C(C(=O)OC(C)C)C1c1cccc2nonc12` (configuration not stated) [Isradipine], the “cell number in HSV-1-infected wells” value was 97.7 ± 3.5%.

For the compound `O=NN(CCCl)C(=O)NC1CCCCC1` [Lomustine], the “cell number in HSV-1-infected wells” value came out at 84.7 ± 27%.

For the compound `CO/N=C(\C(=O)N[C@@H]1C(=O)N2C(C(=O)OCOC(=O)C(C)(C)C)=C(/C=C\c3scnc3C)CS[C@H]12)c1csc(N)n1` [Cefditoren Pivoxil], the “cell number in HSV-1-infected wells” value stood at 110 ± 2.6%.

Consider `CO/N=C(\C(=O)N[C@@H]1C(=O)N2C(C(=O)O)=C(COC(C)=O)CS[C@H]12)c1csc(N)n1` [Cefotaxime sodium], for which the “cell number in HSV-1-infected wells” value was 103 ± 12%.

For `CC/C=C(\C(=O)N[C@@H]1C(=O)N2C(C(=O)OCOC(=O)C(C)(C)C)=C(COC(N)=O)CS[C@H]12)c1csc(N)n1` [Cefcapene Pivoxil Hydrochloride], the “cell number in HSV-1-infected wells” value came to 149.2 ± 0.042%.

Take `CCC(=O)NS(=O)(=O)c1ccc(-c2c(-c3ccccc3)noc2C)cc1` [Parecoxib Sodium]: the “cell number in HSV-1-infected wells” value amounted to 89.9 ± 1%.

Regarding `CCC(=O)NS(=O)(=O)c1ccc(-c2c(-c3ccccc3)noc2C)cc1` [Parecoxib], the “cell number in HSV-1-infected wells” value is 115 ± 8.7%.

Regarding `CC(=O)NO` [Acetohydroxamic acid], the “cell number in HSV-1-infected wells” value was 127 ± 15%.

Turning to `Cc1nc(-c2ccc(OCC(C)C)c(C#N)c2)sc1C(=O)O` [Febuxostat], the “cell number in HSV-1-infected wells” value stood at 95.2 ± 11%.

For the compound `O=C1[C@@H]2[C@H]3CC[C@H](C3)[C@@H]2C(=O)N1C[C@@H]1CCCC[C@H]1CN1CCN(c2nsc3ccccc23)CC1` [lurasidone], the “cell number in HSV-1-infected wells” value was 75.7 ± 27%.

As for `CN1CCOC(c2ccccc2)c2ccccc2C1` (configuration not stated) [Nefopam HCl], the “cell number in HSV-1-infected wells” value amounted to 120 ± 8.1%.

Consider `CC1(C)C[C@@H]1C(=O)N/C(=C\CCCCSC[C@H](N)C(=O)O)C(=O)O` [Cilastatin], for which the “cell number in HSV-1-infected wells” value is 99 ± 21%.

Consider `CN(C)C(=O)COC(=O)Cc1ccc(OC(=O)c2ccc(NC(=N)N)cc2)cc1` [Camostat Mesilate], for which the “cell number in HSV-1-infected wells” value is 124 ± 36%.

Turning to `Cc1c(C(C)C)c(=O)n(-c2ccccc2)n1C` [Propyphenazone (4-Isopropylantipyrine)], the “cell number in HSV-1-infected wells” value was 78.4 ± 2.3%.

Regarding `O=C(O)c1cccnc1` [Nicotinic Acid], the “cell number in HSV-1-infected wells” value came to 93.2 ± 4%.

On to `Cc1c(NC(=O)c2cccnc2)c(=O)n(-c2ccccc2)n1C` [Nifenazone], for which the “cell number in HSV-1-infected wells” value stood at 145 ± 5.2%.

`CCCC(CCC)C(N)=O` [Valpromide]: the “cell number in HSV-1-infected wells” value came to 91.6 ± 13%.

`CC(=O)Oc1ccc(C(=C2CCCCC2)c2ccc(OC(C)=O)cc2)cc1` [Cyclofenil]: the “cell number in HSV-1-infected wells” value turned out to be 122 ± 7.6%.

For `CNC(=O)c1cnn(-c2nc(N)c3ncn([C@@H]4O[C@H](CO)[C@@H](O)[C@H]4O)c3n2)c1` [Regadenoson], the “cell number in HSV-1-infected wells” value was determined as 128 ± 16%.

Take `Nc1ccc(/N=N/c2ccccc2)c(N)n1` [Phenazopyridine HCl]: the “cell number in HSV-1-infected wells” value worked out at 121 ± 23%.

In the case of `COC(=O)C1=C(C)NC(C)=C(C(=O)OCC(C)C)C1c1ccccc1[N+](=O)[O-]` (configuration not stated) [Nisoldipine], the “cell number in HSV-1-infected wells” value was 92.2 ± 1.4%.

For the compound `CC(=O)NC1CCSC1=O` (configuration not stated) [Citiolone], the “cell number in HSV-1-infected wells” value amounted to 144 ± 26%.

Take `O=C(O)CSCC(=O)NC1CCSC1=O` (configuration not stated) [Erdosteine]: the “cell number in HSV-1-infected wells” value amounted to 121 ± 9.9%.

Regarding `OC[C@H]1O[C@@H](c2ccc(Cl)c(Cc3ccc(O[C@H]4CCOC4)cc3)c2)[C@H](O)[C@@H](O)[C@@H]1O`, the “cell number in HSV-1-infected wells” value was found to be 110 ± 9%.

On to `CN[C@H]1C(=O)N[C@@H]2Cc3ccc(cc3)Oc3cc4cc(c3O[C@@H]3O[C@H](C(=O)O)[C@@H](O)[C@H](O)[C@H]3NC(=O)CCCCCCCCC(C)C)Oc3ccc(cc3Cl)[C@@H](O)[C@@H]3NC(=O)[C@H](NC(=O)[C@@H]4NC(=O)[C@@H](NC2=O)c2cc(cc(O)c2Cl)Oc2cc1ccc2O)c1ccc(O)c(c1)-c1c(O[C@H]2O[C@H](CO)[C@@H](O)[C@H](O)[C@@H]2O)cc(O)cc1[C@@H](C(=O)NCCCN(C)C)NC3=O` [Dalbavancin], for which the “cell number in HSV-1-infected wells” value came to 125 ± 2.5%.

Regarding `CSCCNc1nc(SCCC(F)(F)F)nc2c1ncn2[C@@H]1O[C@H](COP(=O)(O)OP(=O)(O)C(Cl)(Cl)P(=O)(O)O)[C@@H](O)[C@H]1O` [Cangrelor Tetrasodium], the “cell number in HSV-1-infected wells” value amounted to 99.5 ± 2.3%.

As for `CNCCCN1c2ccccc2CCc2ccccc21` [Desipramine Hydrochloride], the “cell number in HSV-1-infected wells” value was found to be 163 ± 20%.

With `CN(C)CCCN1c2ccccc2CCc2ccccc21` [Imipramine HCl], the “cell number in HSV-1-infected wells” value worked out at 134 ± 28%.

With `CN(C)CCCN1c2ccccc2CCc2ccc(Cl)cc21` [Clomipramine HCl], the “cell number in HSV-1-infected wells” value came to 93 ± 22%.

Regarding `O=C(c1ccc(F)cc1)C1CCN(CCn2c(=O)[nH]c3ccccc3c2=O)CC1` [Ketanserin], the “cell number in HSV-1-infected wells” value is 124.4 ± 0.22%.

For the compound `COc1cc(NC(C)CCCN)c2ncccc2c1` (configuration not stated) [Primaquine Diphosphate], the “cell number in HSV-1-infected wells” value was 118 ± 8%.

On to `Cc1cccc(C)c1OCC(=O)N[C@@H](Cc1ccccc1)[C@@H](O)C[C@H](Cc1ccccc1)NC(=O)[C@H](C(C)C)N1CCCNC1=O` [Lopinavir], for which the “cell number in HSV-1-infected wells” value stood at 85.9 ± 22%.

Regarding `NCCNc1ccc(NCCN)c2c1C(=O)c1ccncc1C2=O` [Pixantrone Maleate], the “cell number in HSV-1-infected wells” value amounted to 36.1 ± 10%.

As to `O=C1Nc2ccc(Cl)cc2[C@@](C#CC2CC2)(C(F)(F)F)O1` [Efavirenz], the “cell number in HSV-1-infected wells” value was found to be 10.6 ± 3.5%.

In the case of `CCOC(CN1CCN(CC(C)C(=O)c2ccccc2)CC1)c1ccccc1` (configuration not stated) [Eprazinone 2HCl], the “cell number in HSV-1-infected wells” value came out at 108.9 ± 1%.

Take `CC1=C(/C=C/C(C)=C/C=C/C(C)=C\C(=O)O)C(C)(C)CCC1` [Isotretinoin]: the “cell number in HSV-1-infected wells” value turned out to be 98.64 ± 0.63%.

As to `COc1ccc2c(c1)c(CC(=O)O)c(C)n2C(=O)c1ccc(Cl)cc1` [Indometacin Sodium], the “cell number in HSV-1-infected wells” value worked out at 69.9 ± 22%.

As to `COc1ccc(NC(=O)c2ccc(C(=N)N(C)C)cc2)c(C(=O)Nc2ccc(Cl)cn2)c1` [Betrixaban maleate], the “cell number in HSV-1-infected wells” value amounted to 130 ± 48%.

As for `COc1ccc2c(c1)c(CC(=O)O)c(C)n2C(=O)c1ccc(Cl)cc1` [Indomethacin], the “cell number in HSV-1-infected wells” value was found to be 119 ± 12%.

Take `COc1ccc(NC(=O)c2ccc(C(=N)N(C)C)cc2)c(C(=O)Nc2ccc(Cl)cn2)c1` [Betrixaban]: the “cell number in HSV-1-infected wells” value was 150 ± 40%.

Consider `CCCOC(C(=O)OC1CCN(C)CC1)(c1ccccc1)c1ccccc1` [Propiverine hydrochloride], for which the “cell number in HSV-1-infected wells” value is 102 ± 5%.

Regarding `COC(=O)c1ccc2c(C(=Nc3ccc(N(C)C(=O)CN4CCN(C)CC4)cc3)c3ccccc3)c(O)[nH]c2c1` [Nintedanib Ethanesulfonate Salt], the “cell number in HSV-1-infected wells” value came out at 91.8 ± 4.1%.

As to `CC(C)OC(=O)CCC/C=C\C[C@@H]1[C@@H](/C=C/C(F)(F)COc2ccccc2)[C@H](O)C[C@@H]1O` [Tafluprost], the “cell number in HSV-1-infected wells” value is 83.4 ± 27%.
